The source of these data is ChEMBL document CHEMBL1961873, “Compounds: GSK PKIS; Assays: Nanosyn kinase panel” (2012).

Experiment [1] relates to Epidermal growth factor receptor (Homo sapiens), P00533 [T790M]. Conditions: at 1 µM.
Experiment [2] has as its system Epidermal growth factor receptor (Homo sapiens), P00533 [L858R,T790M]. Conditions: at 0.1 µM.
The test system is the same in experiment [3]. Conditions: at 1 µM.
The target of experiment [4] is Ephrin type-A receptor 2 (Homo sapiens) (UniProt P29317). The note with it: at 0.1 µM.
Experiment [5] shares this target. The note with it: at 1 µM.
Experiment [6] has as its target T1, Ephrin type-A receptor 3 (Homo sapiens) (UniProt P29320).
T1 sequence (whole entry): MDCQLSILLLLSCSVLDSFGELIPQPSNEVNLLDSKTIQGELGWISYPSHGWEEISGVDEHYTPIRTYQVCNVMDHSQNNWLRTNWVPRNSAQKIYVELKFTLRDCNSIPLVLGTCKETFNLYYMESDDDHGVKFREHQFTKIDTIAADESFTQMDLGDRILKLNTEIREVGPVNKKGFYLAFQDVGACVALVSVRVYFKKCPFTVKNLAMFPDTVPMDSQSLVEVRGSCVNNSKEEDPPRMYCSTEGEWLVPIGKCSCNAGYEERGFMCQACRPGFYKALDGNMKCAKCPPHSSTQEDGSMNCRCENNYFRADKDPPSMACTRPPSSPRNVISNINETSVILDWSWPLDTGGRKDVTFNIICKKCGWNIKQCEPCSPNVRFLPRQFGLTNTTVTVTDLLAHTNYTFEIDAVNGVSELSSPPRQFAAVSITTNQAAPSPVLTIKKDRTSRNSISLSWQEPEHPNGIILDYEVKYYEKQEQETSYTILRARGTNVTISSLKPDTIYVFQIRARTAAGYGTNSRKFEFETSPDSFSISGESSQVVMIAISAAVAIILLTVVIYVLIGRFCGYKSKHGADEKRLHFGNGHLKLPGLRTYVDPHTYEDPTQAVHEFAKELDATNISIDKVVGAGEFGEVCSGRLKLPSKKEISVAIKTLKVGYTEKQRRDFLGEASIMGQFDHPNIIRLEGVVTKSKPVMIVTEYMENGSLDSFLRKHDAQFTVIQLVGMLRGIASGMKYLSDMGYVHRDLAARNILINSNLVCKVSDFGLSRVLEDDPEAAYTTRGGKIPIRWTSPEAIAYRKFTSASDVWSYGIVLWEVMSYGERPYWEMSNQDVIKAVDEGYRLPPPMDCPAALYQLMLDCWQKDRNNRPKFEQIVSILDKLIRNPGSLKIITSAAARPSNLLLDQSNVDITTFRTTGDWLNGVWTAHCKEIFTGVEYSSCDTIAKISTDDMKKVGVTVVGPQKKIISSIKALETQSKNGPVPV
The note with it: at 0.1 µM.

Experiment [7] addresses T1, Ephrin type-A receptor 3 (Homo sapiens). The note with it: at 1 µM.
The target in experiment [8] is Ephrin type-A receptor 4 (Homo sapiens) (UniProt P54764). Conditions: at 0.1 µM.
The target is the same in experiment [9]. Conditions: at 1 µM.
For experiment [10], the target named is T2, Ephrin type-B receptor 2 (Homo sapiens) (UniProt P29323).
T2 sequence (whole entry): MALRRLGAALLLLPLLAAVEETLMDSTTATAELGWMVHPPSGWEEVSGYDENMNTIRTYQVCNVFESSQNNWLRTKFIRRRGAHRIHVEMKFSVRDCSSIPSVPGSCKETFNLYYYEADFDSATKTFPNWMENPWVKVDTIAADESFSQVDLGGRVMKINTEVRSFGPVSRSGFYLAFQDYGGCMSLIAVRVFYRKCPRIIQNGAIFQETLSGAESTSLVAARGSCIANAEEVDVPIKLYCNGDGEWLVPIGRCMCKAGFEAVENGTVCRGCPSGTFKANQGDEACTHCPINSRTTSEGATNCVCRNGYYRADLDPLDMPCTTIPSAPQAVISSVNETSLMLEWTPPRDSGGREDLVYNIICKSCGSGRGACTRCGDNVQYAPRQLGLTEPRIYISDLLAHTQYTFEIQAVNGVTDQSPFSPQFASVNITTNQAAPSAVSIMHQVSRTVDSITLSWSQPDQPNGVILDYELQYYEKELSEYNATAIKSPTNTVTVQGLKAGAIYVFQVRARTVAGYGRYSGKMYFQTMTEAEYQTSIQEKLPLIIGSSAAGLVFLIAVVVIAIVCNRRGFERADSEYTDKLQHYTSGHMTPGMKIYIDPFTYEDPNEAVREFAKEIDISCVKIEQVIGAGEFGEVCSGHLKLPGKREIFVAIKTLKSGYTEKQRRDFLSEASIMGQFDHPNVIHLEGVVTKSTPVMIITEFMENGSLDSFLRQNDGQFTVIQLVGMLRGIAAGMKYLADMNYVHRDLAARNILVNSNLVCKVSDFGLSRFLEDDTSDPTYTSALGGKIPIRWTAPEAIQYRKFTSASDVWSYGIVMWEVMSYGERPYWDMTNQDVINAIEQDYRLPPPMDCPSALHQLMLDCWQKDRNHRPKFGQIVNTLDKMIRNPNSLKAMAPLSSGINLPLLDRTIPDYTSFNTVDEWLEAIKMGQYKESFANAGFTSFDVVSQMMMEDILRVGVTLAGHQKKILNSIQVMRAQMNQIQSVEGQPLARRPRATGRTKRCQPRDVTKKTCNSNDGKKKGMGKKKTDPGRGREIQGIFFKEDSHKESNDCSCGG
The note with it: at 0.1 µM.

The target of experiment [11] is T2, Ephrin type-B receptor 2 (Homo sapiens). The note with it: at 1 µM.
For experiment [12], the target named is T3, Ephrin type-B receptor 3 (Homo sapiens) (UniProt P54753).
T3 sequence (whole entry): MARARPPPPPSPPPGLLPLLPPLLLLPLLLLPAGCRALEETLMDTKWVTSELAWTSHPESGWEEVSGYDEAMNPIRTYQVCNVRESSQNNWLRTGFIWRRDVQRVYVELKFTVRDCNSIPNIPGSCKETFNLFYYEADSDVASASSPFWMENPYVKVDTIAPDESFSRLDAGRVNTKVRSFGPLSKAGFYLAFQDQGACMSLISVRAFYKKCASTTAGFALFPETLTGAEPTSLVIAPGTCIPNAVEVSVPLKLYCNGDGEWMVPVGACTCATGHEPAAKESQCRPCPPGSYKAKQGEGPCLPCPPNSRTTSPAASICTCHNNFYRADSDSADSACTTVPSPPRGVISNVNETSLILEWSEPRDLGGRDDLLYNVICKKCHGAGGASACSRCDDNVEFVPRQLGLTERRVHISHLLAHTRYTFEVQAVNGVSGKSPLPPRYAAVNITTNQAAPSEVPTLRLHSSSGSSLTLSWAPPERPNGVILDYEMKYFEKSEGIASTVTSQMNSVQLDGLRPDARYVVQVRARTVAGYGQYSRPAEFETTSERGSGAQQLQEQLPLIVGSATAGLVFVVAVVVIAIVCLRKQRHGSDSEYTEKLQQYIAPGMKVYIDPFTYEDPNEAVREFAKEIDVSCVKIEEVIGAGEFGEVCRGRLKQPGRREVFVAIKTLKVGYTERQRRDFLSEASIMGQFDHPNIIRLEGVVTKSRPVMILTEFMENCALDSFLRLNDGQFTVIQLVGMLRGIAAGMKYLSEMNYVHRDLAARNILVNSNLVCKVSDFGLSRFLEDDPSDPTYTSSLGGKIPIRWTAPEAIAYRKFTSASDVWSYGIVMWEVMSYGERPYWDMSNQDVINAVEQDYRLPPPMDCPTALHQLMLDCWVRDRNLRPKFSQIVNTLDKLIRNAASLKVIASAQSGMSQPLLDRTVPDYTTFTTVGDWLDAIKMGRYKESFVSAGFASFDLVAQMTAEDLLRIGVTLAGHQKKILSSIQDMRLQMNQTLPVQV
The note with it: at 0.1 µM.

Experiment [13] deals with T3, Ephrin type-B receptor 3 (Homo sapiens). Conditions: at 1 µM.
Experiment [14] deals with T4, Ephrin type-B receptor 4 (Homo sapiens) (UniProt P54760).
T4 sequence (whole entry): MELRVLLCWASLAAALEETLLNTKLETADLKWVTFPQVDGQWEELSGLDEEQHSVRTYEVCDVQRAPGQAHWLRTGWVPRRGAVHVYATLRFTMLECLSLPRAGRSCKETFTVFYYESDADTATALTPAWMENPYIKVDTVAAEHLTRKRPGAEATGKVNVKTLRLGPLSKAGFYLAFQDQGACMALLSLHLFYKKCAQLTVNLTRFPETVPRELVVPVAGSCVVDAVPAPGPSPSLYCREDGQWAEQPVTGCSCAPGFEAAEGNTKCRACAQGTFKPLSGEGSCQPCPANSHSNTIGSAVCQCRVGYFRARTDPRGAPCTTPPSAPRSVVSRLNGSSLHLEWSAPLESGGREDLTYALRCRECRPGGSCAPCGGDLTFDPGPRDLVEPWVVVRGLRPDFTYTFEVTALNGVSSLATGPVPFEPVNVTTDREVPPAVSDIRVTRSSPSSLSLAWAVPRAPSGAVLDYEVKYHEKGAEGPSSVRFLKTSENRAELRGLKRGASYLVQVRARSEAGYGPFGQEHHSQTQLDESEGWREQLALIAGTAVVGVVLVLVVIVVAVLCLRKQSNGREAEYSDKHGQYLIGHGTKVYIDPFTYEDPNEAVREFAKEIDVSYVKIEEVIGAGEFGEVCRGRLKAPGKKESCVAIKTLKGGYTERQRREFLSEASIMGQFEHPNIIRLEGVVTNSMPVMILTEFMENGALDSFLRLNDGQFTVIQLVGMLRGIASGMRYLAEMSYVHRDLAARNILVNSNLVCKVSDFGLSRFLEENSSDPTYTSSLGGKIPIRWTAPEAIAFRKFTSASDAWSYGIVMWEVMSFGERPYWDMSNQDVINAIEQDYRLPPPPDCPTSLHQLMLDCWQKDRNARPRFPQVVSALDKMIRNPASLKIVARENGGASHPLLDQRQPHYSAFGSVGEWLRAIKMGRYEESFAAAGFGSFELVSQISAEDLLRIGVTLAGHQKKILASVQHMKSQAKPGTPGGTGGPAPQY
Conditions: at 0.1 µM.

Experiment [15] deals with T4, Ephrin type-B receptor 4 (Homo sapiens). Conditions: at 1 µM.
Experiment [16] deals with Receptor tyrosine-protein kinase erbB-2 (Homo sapiens) (UniProt P04626). The note with it: at 0.1 µM.
Chain of Receptor tyrosine-protein kinase erbB-2 (Homo sapiens) (P04626 whole entry): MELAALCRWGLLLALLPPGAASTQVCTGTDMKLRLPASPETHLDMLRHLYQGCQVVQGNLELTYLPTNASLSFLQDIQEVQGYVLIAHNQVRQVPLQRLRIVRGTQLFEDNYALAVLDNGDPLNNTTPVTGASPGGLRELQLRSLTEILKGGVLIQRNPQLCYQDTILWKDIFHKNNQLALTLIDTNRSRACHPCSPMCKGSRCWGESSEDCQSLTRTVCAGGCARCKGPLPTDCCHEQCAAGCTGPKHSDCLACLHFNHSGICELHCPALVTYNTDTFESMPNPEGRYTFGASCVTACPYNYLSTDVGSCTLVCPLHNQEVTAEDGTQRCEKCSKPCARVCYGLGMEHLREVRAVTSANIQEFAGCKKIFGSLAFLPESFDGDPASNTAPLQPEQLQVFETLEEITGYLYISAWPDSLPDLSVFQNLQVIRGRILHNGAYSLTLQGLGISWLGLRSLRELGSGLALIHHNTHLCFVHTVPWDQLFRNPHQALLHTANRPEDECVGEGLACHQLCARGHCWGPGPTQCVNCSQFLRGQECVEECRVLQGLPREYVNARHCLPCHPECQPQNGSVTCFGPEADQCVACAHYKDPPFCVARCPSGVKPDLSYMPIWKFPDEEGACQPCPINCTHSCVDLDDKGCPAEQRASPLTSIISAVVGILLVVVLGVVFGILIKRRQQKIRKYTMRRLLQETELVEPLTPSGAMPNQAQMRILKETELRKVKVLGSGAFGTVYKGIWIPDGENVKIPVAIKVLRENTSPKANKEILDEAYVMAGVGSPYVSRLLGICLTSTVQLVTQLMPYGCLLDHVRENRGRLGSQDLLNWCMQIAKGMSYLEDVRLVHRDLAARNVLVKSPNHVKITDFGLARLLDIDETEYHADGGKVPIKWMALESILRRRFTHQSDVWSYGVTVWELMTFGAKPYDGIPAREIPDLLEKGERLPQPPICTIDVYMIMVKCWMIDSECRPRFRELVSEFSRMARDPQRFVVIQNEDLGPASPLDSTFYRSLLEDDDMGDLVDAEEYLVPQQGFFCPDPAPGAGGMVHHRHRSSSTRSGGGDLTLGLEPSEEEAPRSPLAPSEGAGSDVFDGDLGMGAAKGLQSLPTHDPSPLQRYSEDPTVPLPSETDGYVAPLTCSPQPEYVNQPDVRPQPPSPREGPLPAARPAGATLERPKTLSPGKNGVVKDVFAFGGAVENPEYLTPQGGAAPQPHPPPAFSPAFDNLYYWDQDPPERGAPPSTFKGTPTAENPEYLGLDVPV
For experiment [17] the target is unchanged. The note with it: at 1 µM.
For experiment [18], the target named is Receptor tyrosine-protein kinase erbB-4 (Homo sapiens) (UniProt Q15303). Conditions: at 0.1 µM.
Chain of Receptor tyrosine-protein kinase erbB-4 (Homo sapiens) (Q15303 whole entry): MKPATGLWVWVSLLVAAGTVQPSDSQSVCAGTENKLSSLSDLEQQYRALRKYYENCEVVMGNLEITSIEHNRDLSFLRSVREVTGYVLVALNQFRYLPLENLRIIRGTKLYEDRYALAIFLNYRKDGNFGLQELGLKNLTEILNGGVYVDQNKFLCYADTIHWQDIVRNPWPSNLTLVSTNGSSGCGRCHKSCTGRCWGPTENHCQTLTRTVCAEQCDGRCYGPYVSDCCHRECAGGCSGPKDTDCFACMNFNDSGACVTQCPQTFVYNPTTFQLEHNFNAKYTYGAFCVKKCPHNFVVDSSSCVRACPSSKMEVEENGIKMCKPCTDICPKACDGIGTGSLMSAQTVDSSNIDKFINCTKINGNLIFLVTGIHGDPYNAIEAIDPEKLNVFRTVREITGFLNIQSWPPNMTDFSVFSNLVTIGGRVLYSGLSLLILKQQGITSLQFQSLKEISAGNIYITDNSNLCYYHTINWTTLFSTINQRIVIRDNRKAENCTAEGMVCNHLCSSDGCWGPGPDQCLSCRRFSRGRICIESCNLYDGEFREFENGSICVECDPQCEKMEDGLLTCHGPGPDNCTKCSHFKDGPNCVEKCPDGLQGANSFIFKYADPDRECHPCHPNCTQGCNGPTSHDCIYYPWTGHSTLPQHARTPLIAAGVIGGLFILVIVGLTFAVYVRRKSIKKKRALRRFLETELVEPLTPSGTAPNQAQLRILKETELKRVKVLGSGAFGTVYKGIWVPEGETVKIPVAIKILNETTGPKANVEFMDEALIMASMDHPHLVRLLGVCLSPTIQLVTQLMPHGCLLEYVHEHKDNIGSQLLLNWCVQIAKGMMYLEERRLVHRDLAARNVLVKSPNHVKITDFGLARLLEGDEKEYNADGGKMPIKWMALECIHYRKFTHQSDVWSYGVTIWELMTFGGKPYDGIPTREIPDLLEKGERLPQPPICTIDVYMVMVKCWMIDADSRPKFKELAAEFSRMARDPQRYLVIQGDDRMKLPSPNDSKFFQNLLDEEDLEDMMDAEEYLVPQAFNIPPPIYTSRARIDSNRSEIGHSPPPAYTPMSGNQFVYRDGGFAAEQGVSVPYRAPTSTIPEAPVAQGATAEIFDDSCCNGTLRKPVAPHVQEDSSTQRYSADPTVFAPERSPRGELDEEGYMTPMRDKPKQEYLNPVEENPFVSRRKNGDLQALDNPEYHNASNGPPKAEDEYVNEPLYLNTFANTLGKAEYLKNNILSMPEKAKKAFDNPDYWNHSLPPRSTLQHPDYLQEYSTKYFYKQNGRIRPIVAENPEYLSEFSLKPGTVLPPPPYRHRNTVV
Experiment [19] has the same target. The note with it: at 1 µM.
For experiment [20], the target named is Tyrosine-protein kinase Fer (Homo sapiens) (UniProt P16591). Conditions: at 0.1 µM.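 Also: reported figures are averaged percent inhibition of FER.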
Chain of Tyrosine-protein kinase Fer (Homo sapiens) (P16591 whole entry, looked up): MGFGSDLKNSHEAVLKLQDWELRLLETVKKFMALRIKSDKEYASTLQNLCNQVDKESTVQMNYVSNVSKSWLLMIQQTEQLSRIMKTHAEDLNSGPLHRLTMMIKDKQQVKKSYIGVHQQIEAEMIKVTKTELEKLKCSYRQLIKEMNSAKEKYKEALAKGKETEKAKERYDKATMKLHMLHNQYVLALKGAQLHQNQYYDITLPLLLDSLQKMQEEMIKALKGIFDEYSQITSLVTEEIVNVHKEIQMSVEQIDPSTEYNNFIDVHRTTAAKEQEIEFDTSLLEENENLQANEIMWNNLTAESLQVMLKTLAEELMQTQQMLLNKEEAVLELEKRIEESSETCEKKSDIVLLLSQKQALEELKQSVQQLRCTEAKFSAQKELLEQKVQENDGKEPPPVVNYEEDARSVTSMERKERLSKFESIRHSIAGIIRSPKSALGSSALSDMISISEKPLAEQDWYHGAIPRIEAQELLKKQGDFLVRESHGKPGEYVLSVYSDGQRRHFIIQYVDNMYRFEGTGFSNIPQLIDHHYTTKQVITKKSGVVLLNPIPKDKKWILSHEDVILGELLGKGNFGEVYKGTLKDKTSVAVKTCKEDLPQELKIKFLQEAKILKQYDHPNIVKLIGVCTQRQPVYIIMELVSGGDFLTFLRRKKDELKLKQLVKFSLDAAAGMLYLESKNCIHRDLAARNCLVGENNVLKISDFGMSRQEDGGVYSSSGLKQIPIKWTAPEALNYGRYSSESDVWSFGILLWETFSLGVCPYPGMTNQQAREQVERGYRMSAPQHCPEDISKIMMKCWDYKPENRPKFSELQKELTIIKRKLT

Chain of Epidermal growth factor receptor (Homo sapiens), P00533 [T790M] (P00533 whole entry T790M): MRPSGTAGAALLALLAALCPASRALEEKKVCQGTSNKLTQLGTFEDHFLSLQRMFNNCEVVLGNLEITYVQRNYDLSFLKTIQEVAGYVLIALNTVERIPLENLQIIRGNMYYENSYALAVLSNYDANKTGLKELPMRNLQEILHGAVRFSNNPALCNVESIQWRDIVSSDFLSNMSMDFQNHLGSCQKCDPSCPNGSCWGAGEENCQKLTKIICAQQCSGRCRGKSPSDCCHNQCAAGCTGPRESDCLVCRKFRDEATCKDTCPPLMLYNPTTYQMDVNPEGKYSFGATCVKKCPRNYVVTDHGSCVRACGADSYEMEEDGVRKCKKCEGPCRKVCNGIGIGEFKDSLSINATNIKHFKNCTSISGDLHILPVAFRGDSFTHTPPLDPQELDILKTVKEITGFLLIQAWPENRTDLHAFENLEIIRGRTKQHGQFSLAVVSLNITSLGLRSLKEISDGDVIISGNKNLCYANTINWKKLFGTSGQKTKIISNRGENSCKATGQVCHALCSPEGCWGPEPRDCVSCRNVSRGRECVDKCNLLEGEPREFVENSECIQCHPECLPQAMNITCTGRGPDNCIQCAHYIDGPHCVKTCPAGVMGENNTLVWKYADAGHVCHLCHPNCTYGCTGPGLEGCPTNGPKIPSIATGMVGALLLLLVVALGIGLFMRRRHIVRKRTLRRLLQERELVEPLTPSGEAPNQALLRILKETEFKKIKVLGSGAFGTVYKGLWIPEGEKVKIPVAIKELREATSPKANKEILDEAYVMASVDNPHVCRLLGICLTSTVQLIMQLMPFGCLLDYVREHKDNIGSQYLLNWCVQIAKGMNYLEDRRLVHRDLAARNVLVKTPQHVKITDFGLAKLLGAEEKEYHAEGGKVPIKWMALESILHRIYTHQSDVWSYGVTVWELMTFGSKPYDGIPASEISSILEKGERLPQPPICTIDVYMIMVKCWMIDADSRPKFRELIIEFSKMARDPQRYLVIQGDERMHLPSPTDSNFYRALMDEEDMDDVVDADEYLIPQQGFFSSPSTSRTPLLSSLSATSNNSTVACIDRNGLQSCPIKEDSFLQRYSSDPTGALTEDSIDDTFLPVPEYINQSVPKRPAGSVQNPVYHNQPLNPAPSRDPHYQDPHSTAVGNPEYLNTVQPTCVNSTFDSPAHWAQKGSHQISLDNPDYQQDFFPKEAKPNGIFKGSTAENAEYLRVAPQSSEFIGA

As usually defined, the inhibition is the drop in the measured response relative to a control, in per cent. For the compound `CCCN(CCS(C)(=O)=O)Cc1ccc(-c2ccc3ncnc(Nc4ccc(OCc5cccc(F)c5)c(Cl)c4)c3c2)o1`, the inhibition in experiment [1] was 8.75%; in experiment [2], -1%; in [3], 3.75%; in experiment [4], -2.13%; in [5] it was -0.4%; in experiment [6], 2.56%. Also, the inhibition in experiment [7] turned out to be 2.25%; in [8] it was 5.97%; in experiment [9], 5.71%; in [10], 4.71%; in experiment [11], 5.21%; in experiment [12], 4.42%. For the same compound, the inhibition in [13] turned out to be 2.17%; in experiment [14] it was 3.87%; in [15], 1.36%; in experiment [16] it was 19.1%; in [17], 82.1%; in [18], 76.3%. The figures for the inhibition in experiment [19] and in experiment [20] were 79.2% and 2.14%, respectively.
As for `O=C(Nc1n[nH]c2cc(-c3ccc(F)cc3)ccc12)C1CC1`, the inhibition in experiment [1] is 1.6%; in experiment [2] it was 1.46%; in [3], 1.41%; in experiment [4] it was -2.34%; in experiment [5], -1.62%; in experiment [6], 2.89%. Also, the inhibition was found to be 4.36% in experiment [7]; 7.63% in experiment [8]; 4.17% in experiment [9]; 6.99% in experiment [10]; 7.07% in experiment [11]; 5.69% in [12]. Besides, the inhibition is 1.87% in experiment [13]; 1.47% in [14]; 2.87% in [15]; 1.75% in [16]; -0.76% in experiment [17]; 6.81% in [18]. The inhibition in experiment [19] is 11.6%; in experiment [20], 5.3%.
Regarding `COC(=O)Nc1nc2ccc(Oc3ccc(NC(=O)Nc4cccc(Cl)c4)cc3)cc2[nH]1`, the inhibition in experiment [1] is -0.68%; in [2], -2.96%; in experiment [3], 0.71%; in experiment [4] it was 7.68%; in experiment [5], 41.2%; in [6] it was 4.1%. The inhibition in [7] was found to be 8.5%; in [8] it was 22.3%; in [9], 62.9%; in [10], 36.9%; in experiment [11], 68%; in [12], 4.58%. Moreover, the inhibition in experiment [13] is 5.18%; in [14], 4.66%; in experiment [15], 14.4%; in experiment [16], -0.47%; in experiment [17], 5.3%; in [18], 6.76%. In addition, the values for the inhibition in [19] and in experiment [20] were 9.87% and 1.61%, respectively.
